The values below come from PubChem BioAssay (NCI).

SMILES strings stand for the structures. Compounds without any hit were thinned out: in the full panel of roughly 83,000, 20% have a hit.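 Negative percent growth values reflect cell death: -40 means 40% of the cells present at the start died, and -100 means all died.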 Unmarked numbers belong to inactive results. Activity calls are given as the source filed them. Rule for the calls: active = growth percent below 10; inactive = the rest.

The subject of the assay is MDA-MB-468 breast. As to the kind of experiment: NCI-60 one-dose screen, 48 h (100 = growth as untreated, 0 = no growth, -100 = all killed). As to conditions: 10 µM unless noted.
For the molecule `Clc1nn2c(Cn3cnc4c(NCc5ccccc5)ncnc43)nnc2c2ccccc12`, the growth was 35.3%.

On to `COc1ccc(-c2cc(-c3cccnc3)nc3sc4c(=O)[nH]c(-c5ccc(Cl)cc5)nc4c23)cc1OC`, for which the growth is 97.8%.

`C/C(O)=C(/C=N/C(=S)Nc1ccccc1)C(=O)Nc1ccccc1C`: the growth is 99.7%.

As to `Fc1ccc(-c2nc(-c3ccc(-c4nc5ccc(F)cc5[nH]4)cc3)no2)cc1`, the growth is 56.2%.

Regarding `CCOC(=O)C1=NN(c2ccccc2)C2=NC(=O)/C(=C\c3cn(-c4ccccc4)nc3-c3cc4ccccc4o3)C(=O)N12`, the growth was 111%.

With `Cc1ccc2cnc(N)c(C#Cc3cncc(C(=O)Nc4ccc(CN5CCN(C)CC5)c(C(F)(F)F)c4)c3)c2c1`, the growth is -87.1% (active).

`CCCCCCN(CCCCCC)c1ccc(/C=C2/SC(=O)NC2=O)c(C)c1`: the growth was 80.6%.

`O=C(CN1CCN(c2cc(=O)n(-c3ccccc3)c3ccccc23)CC1)Nc1cccc(C(F)(F)F)c1`: the growth was 4.55% (active).

With `N#CC1=C(N)Oc2c(cnn2-c2ccc([N+](=O)[O-])cc2[N+](=O)[O-])C1c1ccccc1` (stereo unspecified), the growth is 87.7%.

In the case of `CC(CN(C)C)Oc1ccccc1NC1=C(Cl)C(=O)C(Nc2ccccc2OC(C)CN(C)C)=C(Cl)C1=O` (stereo unspecified), the growth is -64.2% (active).

Consider `COc1ccc(C(=O)OC2C(OC3C(O)COC(O[C@H]4C[C@H]5[C@@H]6CC=C7C[C@@H](O)CC[C@]7(C)[C@H]6CC[C@]5(C)[C@H]4[C@H](C)C(=O)CCC(C)C)C3OC(N)=O)OCC(O)C2O)cc1` (stereo partly specified), for which the growth is -24.5% (active).
